In the supplement of paper PMC11732987, “Enantioselective OTUD7B fragment discovery through chemoproteomics screening and high-throughput optimisation” (Communications Chemistry, 2025):

Columns and labels:
Experiment in all cases: log2 ratio of Biotin-Ahx-Ub-VS probe labelling (fragment/DMSO); higher = less target engagement (more negative = stronger competition), active = hit call of the paper (q ≤ 0.05, log2 ratio ≤ -1)
Settings in all cases: compound concentration: 200 uM; treatment time: 3 h
USP34 = USP34 (UniProt Q70CQ2)
Summary of the method: (§1)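 The table lists average log2 ratios of fragment over vehicle, from an unpaired t-test on global-median-normalised Spectronaut label-free quantities. Proteins with ≥2 unique peptides were used. Samples were HEK293T lysate (495 µg) treated in triplicate with fragment at 200 µM or vehicle for 3 h, then with Biotin-Ahx-Ub-VS (0.5 µM final) for 1 h, with labelled DUBs NeutrAvidin-enriched and run by diaPASEF LC-MS/MS.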

USP36 = target: T1, USP36 (UniProt Q9P275)
T1 sequence (whole entry): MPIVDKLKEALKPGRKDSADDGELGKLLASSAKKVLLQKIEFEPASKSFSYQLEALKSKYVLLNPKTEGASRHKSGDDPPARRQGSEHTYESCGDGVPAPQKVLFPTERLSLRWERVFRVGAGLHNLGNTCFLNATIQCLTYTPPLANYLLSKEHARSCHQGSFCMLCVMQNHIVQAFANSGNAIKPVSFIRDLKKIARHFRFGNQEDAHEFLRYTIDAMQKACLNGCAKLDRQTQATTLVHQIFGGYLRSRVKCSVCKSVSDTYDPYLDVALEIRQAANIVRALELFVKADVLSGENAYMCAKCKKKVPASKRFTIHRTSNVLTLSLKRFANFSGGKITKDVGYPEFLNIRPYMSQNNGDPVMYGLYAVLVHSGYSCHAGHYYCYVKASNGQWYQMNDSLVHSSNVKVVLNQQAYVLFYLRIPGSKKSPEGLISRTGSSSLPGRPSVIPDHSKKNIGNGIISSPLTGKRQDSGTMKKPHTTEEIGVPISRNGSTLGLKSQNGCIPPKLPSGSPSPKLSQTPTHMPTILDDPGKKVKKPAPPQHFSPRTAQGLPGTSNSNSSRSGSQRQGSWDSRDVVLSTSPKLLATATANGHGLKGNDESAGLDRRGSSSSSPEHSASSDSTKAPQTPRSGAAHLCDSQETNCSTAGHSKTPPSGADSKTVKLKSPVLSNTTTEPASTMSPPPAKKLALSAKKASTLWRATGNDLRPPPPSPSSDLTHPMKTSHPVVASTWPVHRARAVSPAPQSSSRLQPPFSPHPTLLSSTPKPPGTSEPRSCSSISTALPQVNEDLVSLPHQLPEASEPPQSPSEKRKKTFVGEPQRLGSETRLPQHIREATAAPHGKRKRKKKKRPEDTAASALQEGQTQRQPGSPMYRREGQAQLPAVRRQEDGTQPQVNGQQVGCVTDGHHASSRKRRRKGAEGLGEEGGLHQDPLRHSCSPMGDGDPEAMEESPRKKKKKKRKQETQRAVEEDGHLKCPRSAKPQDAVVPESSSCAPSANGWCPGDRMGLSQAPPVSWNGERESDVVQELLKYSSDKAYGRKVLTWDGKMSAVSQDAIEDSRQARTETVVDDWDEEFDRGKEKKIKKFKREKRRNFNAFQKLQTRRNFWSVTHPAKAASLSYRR
Summary of the method: as §1

USP38 = target: T2, USP38 (UniProt Q8NB14)
T2 sequence (whole entry): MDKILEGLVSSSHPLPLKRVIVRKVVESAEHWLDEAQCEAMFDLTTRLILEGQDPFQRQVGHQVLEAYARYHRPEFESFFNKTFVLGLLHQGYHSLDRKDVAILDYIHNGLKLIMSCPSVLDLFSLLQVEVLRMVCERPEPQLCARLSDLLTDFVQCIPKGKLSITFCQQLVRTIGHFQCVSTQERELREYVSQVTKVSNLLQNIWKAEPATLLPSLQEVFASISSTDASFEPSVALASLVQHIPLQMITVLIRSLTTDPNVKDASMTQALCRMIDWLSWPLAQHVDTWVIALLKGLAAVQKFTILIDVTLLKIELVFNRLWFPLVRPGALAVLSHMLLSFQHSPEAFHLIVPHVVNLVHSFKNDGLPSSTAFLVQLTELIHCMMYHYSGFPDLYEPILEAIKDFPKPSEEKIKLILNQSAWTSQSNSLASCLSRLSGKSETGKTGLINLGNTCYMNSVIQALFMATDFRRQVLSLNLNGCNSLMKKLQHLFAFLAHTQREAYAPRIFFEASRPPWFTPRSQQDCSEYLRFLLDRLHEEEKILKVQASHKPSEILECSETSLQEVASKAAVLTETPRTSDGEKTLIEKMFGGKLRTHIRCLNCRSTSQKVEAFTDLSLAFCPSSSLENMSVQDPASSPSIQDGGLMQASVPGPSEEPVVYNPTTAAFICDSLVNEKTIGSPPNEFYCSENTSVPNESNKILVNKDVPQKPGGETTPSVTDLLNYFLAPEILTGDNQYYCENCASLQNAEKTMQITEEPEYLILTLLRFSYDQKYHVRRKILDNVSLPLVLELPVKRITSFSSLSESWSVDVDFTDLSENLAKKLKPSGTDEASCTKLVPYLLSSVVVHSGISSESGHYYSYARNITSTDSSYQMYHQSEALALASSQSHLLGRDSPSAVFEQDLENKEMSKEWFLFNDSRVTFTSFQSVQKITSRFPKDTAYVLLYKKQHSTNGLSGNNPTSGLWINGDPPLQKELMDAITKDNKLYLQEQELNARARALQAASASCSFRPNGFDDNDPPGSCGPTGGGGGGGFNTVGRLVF
Summary of the method: as §1

USP39 = target: T3, USP39 (UniProt Q53GS9)
T3 sequence (whole entry): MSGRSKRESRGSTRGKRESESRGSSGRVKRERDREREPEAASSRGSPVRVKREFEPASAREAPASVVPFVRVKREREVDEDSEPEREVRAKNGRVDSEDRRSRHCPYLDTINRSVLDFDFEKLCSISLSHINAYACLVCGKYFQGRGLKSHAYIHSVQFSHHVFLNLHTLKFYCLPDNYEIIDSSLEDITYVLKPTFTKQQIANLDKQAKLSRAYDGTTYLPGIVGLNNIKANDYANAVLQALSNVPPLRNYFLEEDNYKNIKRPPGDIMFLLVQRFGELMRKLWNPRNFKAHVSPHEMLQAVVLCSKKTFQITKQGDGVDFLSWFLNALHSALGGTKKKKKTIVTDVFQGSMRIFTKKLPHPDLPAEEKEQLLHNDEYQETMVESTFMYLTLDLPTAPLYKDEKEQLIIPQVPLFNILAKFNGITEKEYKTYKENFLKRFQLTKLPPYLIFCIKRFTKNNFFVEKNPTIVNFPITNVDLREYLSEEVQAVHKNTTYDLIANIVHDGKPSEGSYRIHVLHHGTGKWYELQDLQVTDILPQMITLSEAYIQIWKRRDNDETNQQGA
Summary of the method: as §1

USP4 = target: T4, USP4 (UniProt Q13107)
T4 sequence (whole entry): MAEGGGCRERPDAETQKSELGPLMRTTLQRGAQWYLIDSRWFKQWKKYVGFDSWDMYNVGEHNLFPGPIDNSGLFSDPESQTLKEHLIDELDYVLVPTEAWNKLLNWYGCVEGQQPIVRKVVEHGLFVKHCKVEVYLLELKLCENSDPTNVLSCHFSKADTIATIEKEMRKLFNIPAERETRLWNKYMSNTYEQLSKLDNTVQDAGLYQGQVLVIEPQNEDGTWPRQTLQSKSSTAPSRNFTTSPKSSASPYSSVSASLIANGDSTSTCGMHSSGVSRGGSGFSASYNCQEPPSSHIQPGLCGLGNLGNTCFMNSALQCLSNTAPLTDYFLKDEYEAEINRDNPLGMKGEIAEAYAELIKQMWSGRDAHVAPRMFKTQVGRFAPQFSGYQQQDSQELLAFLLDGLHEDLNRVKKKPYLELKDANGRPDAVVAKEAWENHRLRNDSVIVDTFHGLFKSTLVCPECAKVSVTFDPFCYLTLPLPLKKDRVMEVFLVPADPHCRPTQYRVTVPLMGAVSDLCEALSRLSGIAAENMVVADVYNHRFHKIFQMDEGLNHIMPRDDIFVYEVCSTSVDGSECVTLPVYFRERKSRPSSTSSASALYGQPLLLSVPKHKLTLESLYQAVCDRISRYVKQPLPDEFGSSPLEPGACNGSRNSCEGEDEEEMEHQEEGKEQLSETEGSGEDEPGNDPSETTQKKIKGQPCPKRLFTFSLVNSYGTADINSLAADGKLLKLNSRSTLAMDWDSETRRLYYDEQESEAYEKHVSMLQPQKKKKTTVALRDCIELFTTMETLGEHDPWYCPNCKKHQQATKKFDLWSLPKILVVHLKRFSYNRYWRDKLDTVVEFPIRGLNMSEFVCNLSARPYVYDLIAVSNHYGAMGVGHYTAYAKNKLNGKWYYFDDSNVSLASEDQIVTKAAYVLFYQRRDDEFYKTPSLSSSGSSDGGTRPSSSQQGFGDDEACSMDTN
Summary of the method: as §1

Measured: log2 ratio of Biotin-Ahx-Ub-VS probe labelling

Sequence of USP34 (Q70CQ2 whole entry, the tested form may be a part): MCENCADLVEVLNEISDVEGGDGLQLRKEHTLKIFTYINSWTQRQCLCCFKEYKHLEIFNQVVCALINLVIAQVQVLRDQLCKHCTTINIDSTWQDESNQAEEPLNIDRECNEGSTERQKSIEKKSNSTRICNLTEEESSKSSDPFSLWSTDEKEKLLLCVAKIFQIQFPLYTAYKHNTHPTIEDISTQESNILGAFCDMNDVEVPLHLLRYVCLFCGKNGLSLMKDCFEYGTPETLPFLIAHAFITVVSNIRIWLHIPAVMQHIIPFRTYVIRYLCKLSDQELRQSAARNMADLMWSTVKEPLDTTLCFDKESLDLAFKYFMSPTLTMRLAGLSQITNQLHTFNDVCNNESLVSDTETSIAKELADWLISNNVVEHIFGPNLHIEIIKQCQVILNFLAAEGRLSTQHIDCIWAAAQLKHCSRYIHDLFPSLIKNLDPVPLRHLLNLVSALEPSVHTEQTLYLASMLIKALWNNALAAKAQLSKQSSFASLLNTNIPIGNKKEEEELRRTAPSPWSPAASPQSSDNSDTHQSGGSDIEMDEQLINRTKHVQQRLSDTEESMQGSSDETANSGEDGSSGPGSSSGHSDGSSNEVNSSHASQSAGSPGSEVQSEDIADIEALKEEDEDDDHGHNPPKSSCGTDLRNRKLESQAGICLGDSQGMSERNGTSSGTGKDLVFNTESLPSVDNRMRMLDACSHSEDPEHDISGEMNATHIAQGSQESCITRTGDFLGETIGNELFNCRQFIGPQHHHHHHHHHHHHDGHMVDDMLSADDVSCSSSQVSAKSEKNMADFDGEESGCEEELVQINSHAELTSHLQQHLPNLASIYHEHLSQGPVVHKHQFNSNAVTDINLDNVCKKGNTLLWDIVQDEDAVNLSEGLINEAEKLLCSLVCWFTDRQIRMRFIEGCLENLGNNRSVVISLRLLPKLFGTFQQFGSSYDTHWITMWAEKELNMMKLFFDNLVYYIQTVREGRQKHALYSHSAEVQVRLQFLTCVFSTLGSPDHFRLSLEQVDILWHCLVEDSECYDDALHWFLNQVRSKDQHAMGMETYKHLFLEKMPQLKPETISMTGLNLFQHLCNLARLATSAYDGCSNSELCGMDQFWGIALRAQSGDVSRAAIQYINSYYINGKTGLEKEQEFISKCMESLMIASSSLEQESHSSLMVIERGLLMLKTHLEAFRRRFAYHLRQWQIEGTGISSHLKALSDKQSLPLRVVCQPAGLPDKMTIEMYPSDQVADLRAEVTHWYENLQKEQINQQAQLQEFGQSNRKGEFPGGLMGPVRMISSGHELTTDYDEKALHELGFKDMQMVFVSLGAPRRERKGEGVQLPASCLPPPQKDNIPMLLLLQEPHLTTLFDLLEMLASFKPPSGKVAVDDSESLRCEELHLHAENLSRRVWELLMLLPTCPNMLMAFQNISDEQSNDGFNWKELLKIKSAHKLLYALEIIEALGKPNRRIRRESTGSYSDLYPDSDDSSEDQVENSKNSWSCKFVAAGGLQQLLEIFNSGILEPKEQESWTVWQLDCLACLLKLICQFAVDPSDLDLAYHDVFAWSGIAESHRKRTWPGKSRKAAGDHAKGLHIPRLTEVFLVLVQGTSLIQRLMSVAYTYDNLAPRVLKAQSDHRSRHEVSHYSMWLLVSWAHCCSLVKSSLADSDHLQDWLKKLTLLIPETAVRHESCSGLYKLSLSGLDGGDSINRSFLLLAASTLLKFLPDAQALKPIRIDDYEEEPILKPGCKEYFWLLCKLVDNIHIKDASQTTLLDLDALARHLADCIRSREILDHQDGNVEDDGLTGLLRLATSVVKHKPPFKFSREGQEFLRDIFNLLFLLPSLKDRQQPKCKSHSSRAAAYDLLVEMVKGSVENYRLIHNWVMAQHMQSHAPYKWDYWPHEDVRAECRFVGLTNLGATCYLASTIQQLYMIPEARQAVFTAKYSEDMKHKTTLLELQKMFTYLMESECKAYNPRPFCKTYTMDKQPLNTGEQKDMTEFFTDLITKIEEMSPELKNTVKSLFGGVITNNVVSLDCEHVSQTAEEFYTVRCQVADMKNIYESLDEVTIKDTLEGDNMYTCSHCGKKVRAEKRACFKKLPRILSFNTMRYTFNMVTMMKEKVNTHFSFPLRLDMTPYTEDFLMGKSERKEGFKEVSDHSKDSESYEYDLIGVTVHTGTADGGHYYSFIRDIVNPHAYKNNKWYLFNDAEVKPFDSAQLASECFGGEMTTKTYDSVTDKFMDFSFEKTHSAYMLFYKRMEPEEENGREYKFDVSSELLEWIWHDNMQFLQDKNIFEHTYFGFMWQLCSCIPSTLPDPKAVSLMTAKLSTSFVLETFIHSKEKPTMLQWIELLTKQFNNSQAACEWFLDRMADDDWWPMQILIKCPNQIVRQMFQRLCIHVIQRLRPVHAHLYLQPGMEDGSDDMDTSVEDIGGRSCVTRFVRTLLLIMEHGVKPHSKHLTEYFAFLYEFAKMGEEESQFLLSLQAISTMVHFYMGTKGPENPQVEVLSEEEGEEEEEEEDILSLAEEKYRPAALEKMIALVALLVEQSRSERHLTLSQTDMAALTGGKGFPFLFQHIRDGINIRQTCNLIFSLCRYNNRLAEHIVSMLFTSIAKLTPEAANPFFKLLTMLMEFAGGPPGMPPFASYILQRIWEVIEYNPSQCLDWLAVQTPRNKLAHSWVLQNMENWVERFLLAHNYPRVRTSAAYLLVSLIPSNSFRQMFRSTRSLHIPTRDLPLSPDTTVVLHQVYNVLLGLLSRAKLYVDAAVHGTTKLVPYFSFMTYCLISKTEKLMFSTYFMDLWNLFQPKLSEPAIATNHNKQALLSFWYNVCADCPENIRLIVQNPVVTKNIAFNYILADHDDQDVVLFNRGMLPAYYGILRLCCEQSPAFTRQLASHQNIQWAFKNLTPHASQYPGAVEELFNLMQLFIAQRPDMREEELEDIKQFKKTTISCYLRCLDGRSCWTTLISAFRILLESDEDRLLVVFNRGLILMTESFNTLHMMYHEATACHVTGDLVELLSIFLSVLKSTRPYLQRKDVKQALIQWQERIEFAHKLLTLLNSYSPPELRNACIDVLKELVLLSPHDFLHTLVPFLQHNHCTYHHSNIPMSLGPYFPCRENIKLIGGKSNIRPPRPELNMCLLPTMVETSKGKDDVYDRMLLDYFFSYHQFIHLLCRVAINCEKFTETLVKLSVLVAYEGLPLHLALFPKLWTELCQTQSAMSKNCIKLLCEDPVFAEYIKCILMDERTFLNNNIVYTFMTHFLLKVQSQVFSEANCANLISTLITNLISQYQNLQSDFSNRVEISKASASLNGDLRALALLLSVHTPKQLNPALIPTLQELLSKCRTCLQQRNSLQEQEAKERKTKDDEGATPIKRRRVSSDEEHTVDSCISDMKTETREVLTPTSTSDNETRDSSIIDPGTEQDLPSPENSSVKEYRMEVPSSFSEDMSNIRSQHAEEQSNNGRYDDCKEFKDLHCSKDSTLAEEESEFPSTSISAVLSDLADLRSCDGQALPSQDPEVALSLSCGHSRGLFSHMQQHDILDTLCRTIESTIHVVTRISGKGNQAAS

O=C(CCl)Nc1ccc2c(c1)OC(F)(F)O2
inactive: USP34 -0.119 | USP36 0.029 | USP38 0.122 | USP39 0.433 | USP4 0.0436
